Most compounds without a hit are left out; they make up all but 11% or so of the library.
ALDH1A1 block: blocks purified human ALDH1A1 activity; P00352; Purified ALDH1A1, NADH fluorescence, propionaldehyde substrate; Potency, µM (top dose mostly 75.3 µM), inactives show at the highest dose activity, negative = inhibition, usual class: inhibitors; actives 7.3% (n = 220,000);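 also: potency is read from the fitted curve at half-maximal effect; plate controls were no enzyme wells and a reference inhibitor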
PNC inhibitor: blocks assembly of the perinucleolar compartment; actives 3.1% (n = 140,000); PC3M PTB-GFP, PNC prevalence imaging, 16 h; stronger effect = lower value; activity change (PNC), negative = inhibition, % at 10 µM; AID 2417;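 active = readout at or below -70, meaning at least 70% loss of cells showing the perinucleolar compartment, a nuclear body marking cancer cells; inconclusive = readout between -30 and a set limit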;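 also: plate controls were DMSO wells for no effect and camptothecin positive control wells for full effect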
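Read-out is percentage of cells bearing a perinucleolar compartment, from automated 20x imaging of fixed, Hoechst-stained PC3M PTB-GFP cells. Cells were seeded 4 h, then exposed 16 h to compound (23 nl of library stock) in duplicate plates.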
HPGD inh: blocks human HPGD enzyme activity; purified HPGD, NADH fluorescence kinetic, PGE2 substrate; actives 4.3% (n = 150,000); AID 894; Potency, µM, for inactives: top-dose activity change, negative = inhibition, actives largely listed as inhibitors; P15428; also: potency is read from the fitted curve at half-maximal effect
Target sequence (P15428 whole entry, looked up): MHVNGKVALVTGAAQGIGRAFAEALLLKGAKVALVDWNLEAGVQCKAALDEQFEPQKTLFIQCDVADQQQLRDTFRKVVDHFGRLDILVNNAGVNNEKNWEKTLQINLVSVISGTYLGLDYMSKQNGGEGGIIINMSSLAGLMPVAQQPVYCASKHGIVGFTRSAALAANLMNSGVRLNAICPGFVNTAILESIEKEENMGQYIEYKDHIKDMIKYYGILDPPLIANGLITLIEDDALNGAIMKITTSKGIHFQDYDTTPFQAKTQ
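20 nM HPGD preincubated 15 min at room temperature with compound in 50 mM Tris-HCl pH 8, 0.01% Tween 20. Started with 1 mM NAD+ and 30 uM prostaglandin E2; NADH fluorescence (360/450 nm) read 5 times over 30-s intervals, last minus first.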
IMPase inh: membrane-permeable compound that blocks inositol monophosphatase; P97697; CHO-M1 cells, IP1 accumulation, HTRF TR-FRET ratio; inhibition (IP1 accumulation), % at 46.1 µM; 120,000 tested, under 10 active; AID 901; active = well fitted curve in the direction sought with a large enough effect in the signal ratio, not every such curve was filed as active; inconclusive = small, poorly fitted or top-dose-only effect, or a change in a side signal; inactive = no such curve, though single readings can be large or run the other way; the % refers to the signal ratio;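 also: cells stimulated with carbachol in lithium chloride buffer; plate controls were DMSO basal wells for no effect and reference inhibitor wells for full effect; higher means more IMPase inhibition seen as more IP1 and lower FRET ratio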
Target sequence (P97697 whole entry, looked up): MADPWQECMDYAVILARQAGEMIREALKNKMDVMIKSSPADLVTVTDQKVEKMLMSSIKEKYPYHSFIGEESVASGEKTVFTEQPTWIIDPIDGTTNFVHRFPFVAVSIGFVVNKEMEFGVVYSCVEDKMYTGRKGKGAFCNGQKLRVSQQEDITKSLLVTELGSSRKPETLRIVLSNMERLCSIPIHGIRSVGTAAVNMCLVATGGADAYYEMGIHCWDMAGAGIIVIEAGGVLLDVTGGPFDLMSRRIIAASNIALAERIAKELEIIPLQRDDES
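CHO-M1, 2000 cells/well, cultured 16–30 h; cpd up to 46 uM; carbachol (50 uM solution, stimulation buffer w/ 50 mM LiCl, pH 7.4), 30 min 37C; IP-One TR-FRET, 10 min RT; Ex 320/Em 665, 620; Hill-fit AC50.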
IMPase Li cell: cell-permeable IMPase inhibitors with lithium potentiation | CHO-M1 cells, IP1 TR-FRET (IP-One), carbachol + lithium | Potency, µM (doses to about 59.4 µM), for the others: at the highest dose activity, negative = IMPase inhibition, most hits filed as inhibitors | actives 0.35% (n = 210,000); active = well fitted inhibition curve with a large enough effect; inconclusive = small, poorly fitted or top-dose-only effect; inactive = no such curve, though single readings can be large or run the other way;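 also: IP1 builds up when IMPase is blocked and the TR-FRET signal falls; potency is read from the fitted curve at half-maximal effect; plate controls were basal vehicle for no effect and high inhibitor control for full effect; nearly all actives have a fitted effect of over 50% in size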
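CHO-M1, 2000 cells/well, 16–30 h culture; cpd + low Li+, 30 min 37C; lysis with d2-IP1/Eu-anti-IP1 Ab, 10 min RT; TR-FRET 665/620 ratio and 620 channel; AC50 via Hill.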
Numbers without * were called inactive; ? = inconclusive; . = not tested or not shown; ! = not confirmed by another sample; [ ] = remark or other dose. Unless noted, calls follow the shape of the dose curve; as a rule, active = well fitted inhibition curve with a large enough effect (not every such curve was filed as active); inconclusive = small, poorly fitted or top-dose-only effect, or another doubt; inactive = no such curve, though single readings can be large or run the other way. Unless noted, % is scaled to controls: 0 for no effect and ±100 for the full control effect.

SMILES | ALDH1A1 block | PNC inhibitor | HPGD inh | IMPase inh | IMPase Li cell
O=C1OC(/C(=C\Nc2cc(Cl)ccc2O)[N+](=O)[O-])c2ccccc21 (configuration not stated) | 14µM* | . | . | . | -1%
CC(Sc1nc(-c2ccccc2)cc(C(F)(F)F)n1)C(=O)N1CCCCC1 (configuration not stated) | -10% | 64 | 7.1µM* | 5 | 6%[38.3 µM]
COc1ccc(NC(=O)CNc2cc(S(=O)(=O)N3CCOCC3)ccc2NCC2CCCO2)cc1 (configuration not stated) | 7.1µM* | . | . | . | 5%
CCNC(=O)NC(=O)COC(=O)CCCSc1nc2ccccc2s1 | -2% | -19 | -8% | . | -2%
Cc1cc(C2C(C#N)=C(N)Oc3n[nH]c(C)c32)c(C)s1 (configuration not stated) | -7% | ? | -22% | -6 | -3%[38.3 µM]
COC(=O)[C@H]1O[C@@H](c2cc(OC)c(C)c(OC)c2OCc2ccccc2)[C@H](C)[C@@H]2O[C@]12C | -1% | . | -9% | . | -2%
Cc1c(NC(=S)NC(=O)C(c2ccccc2)c2ccccc2)cccc1C(=O)O | 9% | -5 | -10% | 6 | 12%[38.3 µM]
CSc1ccccc1-n1nnnc1SCC(=O)Nc1cc(C)ccc1C | 14µM* | 11 | -2% | 7 | 20%[38.3 µM]
Nc1nc(-c2ccc3c(c2)CCC(=O)N3)cs1 | ? | . | . | . | -1%
O=C(CCc1nnc(CCC2CCCCC2)o1)NCc1ccon1 | -6% | . | . | . | -5%
O=C1/C(=C\c2ccco2)CCC/C1=C\c1ccco1 | 5.6µM* | 57 | -17% | . | 2%
O=C(NCc1ccccc1)c1ccc(Cc2nc3ccccc3[nH]2)cc1 | 9% | . | -4% | . | .
O=C1c2ccccc2C(Nc2ccc(S(=O)(=O)N3CCCCC3)cc2)N1c1ccccn1 (configuration not stated) | 5µM* | 15 | -8% | -18 | 7%
O=C1CCCC2=C1C1(O)C(=O)c3ccccc3C1(O)O2 (configuration not stated) | 4µM* | 4 | -2% | 1 | 11%[38.3 µM]
CN(C)CC/C=C1\c2ccccc2COc2ccccc21 | 18µM*! | 52 | -8% | 19 | 28%
CCOc1ccc(NC(=O)c2nn(-c3ccc(OC)cc3OC)c(=O)c3ccccc23)cc1 | 9% | . | . | . | ?
Nc1nnc(SCC(=O)c2ccc3ccccc3c2)s1 | 8.9µM* | 16 | 22µM* | -6 | 30%[38.3 µM]
Cc1ccc(CSc2nnc(-c3ccco3)o2)cc1 | -8% | ? | 25µM* | -6 | 0%[38.3 µM]
O=c1cc(Cl)c(-c2ccccc2)n[nH]1 | 0% | 25 | 28µM* | -4 | 21%[38.3 µM]
CCOC(=O)C1(C)C=C(Nc2ccc(C(N)=O)cc2)C(=O)N1c1ccccc1 (configuration not stated) | . | . | . | -3 | .
COCC(C)n1c(C)cc(C(=O)CSc2nc3ccccc3c(=O)[nH]2)c1C (configuration not stated) | -8% | 36 | 32µM* | 11 | 13%[38.3 µM]
CCCC(=O)NC(c1ccc(OC)cc1)c1ccc2cccnc2c1O (configuration not stated) | 12% | . | . | . | 17%
COc1ccc(/C=C/C(=O)c2ccc(O)cc2O)cc1 | ? | . | 32µM* | . | 33%
CCOC(=O)C1(Cc2ccccc2Cl)CCN(S(C)(=O)=O)CC1 | 10µM* | . | . | . | 5%
CCCCn1c(SCC(=O)c2cc(OC)ccc2OC)nc2cc(S(N)(=O)=O)ccc21 | ? | 4 | -7% | 4 | -17%[38.3 µM]
SMILES | ALDH1A1 block | PNC inhibitor | HPGD inh | IMPase inh | IMPase Li cell
COC(=O)CSc1nnc(-c2cnccn2)n1C | 4% | -16 | 5% | -3 | -6%
CCCc1[nH]nc2c1C(/C(C)=C/c1ccccc1)C(C#N)=C(N)O2 (configuration not stated) | 14µM* | ? | -9% | 0 | 2%[38.3 µM]
Cc1ccccc1C1CC(=O)Oc2cc(C)c(Br)c(C)c21 (configuration not stated) | 2% | . | -4% | . | 0%
CSCCC(NC(=O)c1cc([N+](=O)[O-])ccc1Cl)C(=O)O (configuration not stated) | 3% | -82* | -10% | 2 | 1%
O=C(CSc1ccncc1)Nc1ccc(S(=O)(=O)Nc2nccs2)cc1 | 10µM* | . | . | . | 1%
NC(=O)COC(=O)CNC(=O)c1ccc(Cl)cc1 | 2µM* | 19 | 0% | 9 | -36%[38.3 µM]
